Test results reported in PubChem BioAssay AID1347420 (Sanford-Burnham Center for Chemical Genomics, 2020).
Several values for one entry are separate records, joined by “and”; a condition that tells them apart may be missing. Equal entries are not always repeated. The campaign covered roughly 1,300 compounds. About 980 (75%) were called active. Another 4% or so got no clear call; they are omitted. This is one part of the list.

The molecules below were run against Sulfhydryl oxidase 1 (Homo sapiens) (UniProt O00391) (assay: QSOX1 enzyme inhibitors, primary screen, biochemical, HyperBlu H2O2 luminescence, HTS (AID 1347420; note: values above 100% were filed as inconclusive)). Settings: recombinant QSOX1, HyperBlu H2O2 luminescence, at 12.5 µM, hits give high values; active = any value above zero unless noted.
Sulfhydryl oxidase 1 (Homo sapiens), sequence (O00391 whole entry, looked up): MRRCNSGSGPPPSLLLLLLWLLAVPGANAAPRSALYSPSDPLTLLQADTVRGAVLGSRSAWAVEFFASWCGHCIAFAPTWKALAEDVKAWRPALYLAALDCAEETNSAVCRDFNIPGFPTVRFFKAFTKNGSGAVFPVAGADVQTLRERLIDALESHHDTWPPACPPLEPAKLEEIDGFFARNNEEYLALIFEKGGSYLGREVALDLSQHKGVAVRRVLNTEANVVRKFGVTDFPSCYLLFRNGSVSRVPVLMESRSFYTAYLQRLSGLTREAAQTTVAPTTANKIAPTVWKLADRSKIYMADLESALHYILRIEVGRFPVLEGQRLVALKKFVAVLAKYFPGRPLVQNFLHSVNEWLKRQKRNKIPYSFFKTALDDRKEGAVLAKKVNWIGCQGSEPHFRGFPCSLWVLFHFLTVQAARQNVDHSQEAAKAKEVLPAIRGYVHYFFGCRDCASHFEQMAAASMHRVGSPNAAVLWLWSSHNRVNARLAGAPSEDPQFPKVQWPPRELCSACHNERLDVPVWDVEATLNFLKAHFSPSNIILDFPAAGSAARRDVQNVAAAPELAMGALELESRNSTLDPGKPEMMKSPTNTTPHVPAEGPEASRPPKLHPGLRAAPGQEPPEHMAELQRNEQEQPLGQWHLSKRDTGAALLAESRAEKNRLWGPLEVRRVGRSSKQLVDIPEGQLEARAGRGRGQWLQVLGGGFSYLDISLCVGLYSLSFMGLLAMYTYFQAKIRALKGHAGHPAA

SMILES	inhibition
CC(CCc1ccccc1)NC(C)C(O)c1ccc(O)cc1 (stereo unspecified)	28.5% (active)
NC(=O)COc1c(F)cc(SCCNS(=O)(=O)c2ccccc2)cc1F	-12.8% (inactive)
COC(=O)C1=CCCN(C)C1	0.6% [setting not given] (active)
c1ccc2cc(CC3=NCCN3)ccc2c1	11% [setting not given] (active)
C[C@]12Cc3cn4c(nc3C=C1CCC1C2CC[C@@]2(C)[C@H]1CC[C@@]2(O)C#N)nc1ccccc14 (stereo partly specified)	-42.5% (inactive)
Cc1ncc(CNC(=O)N(CCCl)N=O)c(N)n1	13.2% (active)
C#CCN[C@H](C)Cc1ccccc1	8.8% [setting not given] (active)
NC(=O)c1ccc(OCC(O)CN2CC=C(c3ccc(F)cc3)CC2)cc1 (stereo unspecified)	-3.1% (inactive)
CC(Cc1ccc(OCC(=O)O)cc1)NCC(O)c1cccc(Cl)c1 (stereo unspecified)	10.8% (active)
NN=C(N)N	17.9% (active) and 6.7% (active)
COc1ccc2c(c1)C13CCCCC1C(C2)N(C)CC3 (stereo unspecified)	11.3% [setting not given] (active)
COC(=O)[C@@H](N)CCCN=C(N)N[N+](=O)[O-]	-8.2% (inactive)
CP(=O)(O)C1=CCNCC1	-0.7% (inactive)
COc1ccc(C(CN(C)C)C2(O)CCCCC2)cc1 (stereo unspecified)	7.4% (active)
CCCn1c(=O)c2[nH]c(C3CCCC3)nc2n(CCCOC(=O)c2ccc(S(=O)(=O)F)cc2)c1=O	10.4% (active)
Cc1ncsc1CCCl	12.9% (active)
CS(=N)(=O)CC[C@H](N)C(=O)O (stereo partly specified)	-10.8% (inactive)
C=CCN(C1=NCCN1)c1c(Cl)cccc1Cl	9.6% (active)
C=CCN1CC[C@]23c4c5ccc(O)c4O[C@@H]2/C(=N/N=C2\CC[C@@]4(O)C6Cc7ccc(O)c8c7[C@@]4(CCN6CC=C)[C@@H]2O8)CC[C@@]3(O)C1C5	29.2% (active)
NCC(O)c1ccc(O)cc1 (stereo unspecified)	20.3% [setting not given] (active)
CCCN(CCC)C1Cc2cc(OC)c(OC)cc2C1	3.2% (active)
CC12CCC3C(CCC4=C(O)C(=O)CCC43C)C1CCC2=O (stereo unspecified)	1.5% [setting not given] (active)
NC(CCP(=O)(O)O)C(=O)O (stereo unspecified)	12.3% (active)
CC(NC(C)(C)C)C(=O)c1cccc(Cl)c1 (stereo unspecified)	0.2% [setting not given] (active)
Cc1sc2ccccc2c1CC1=NCCN1	9.6% (active)
c1ccc(CCCN2CCN(CCOC(c3ccccc3)c3ccccc3)CC2)cc1	-3% (inactive)

SMILES	inhibition
C/C=C(/C)C(=O)O[C@H]1C(C)=C2[C@H]([C@@H]1OC(=O)CCCCCCC)[C@@](C)(OC(C)=O)C[C@H](OC(=O)CCC)[C@@]1(O)[C@H]2OC(=O)[C@@]1(C)O	-2.4% (inactive)
CC(N)[C@H](O)c1ccc(O)c(O)c1 (stereo partly specified)	57.3% [setting not given] (active)
NCC(O)c1cc(O)c(O)cc1F (stereo unspecified)	72.8% (active)
NCCc1c[nH]c2ccc(O)cc12	80.8% (active)
CCCCc1ccc(C(=O)O)nc1	5.9% (active)
COc1ccc(CNC(=O)/C=C/c2ccc3[nH]cc(CCN(C)C)c3c2)cc1	4.8% [setting not given] (active)
CCCCCCCCCCCCCC(=O)O[C@@H]1[C@@H](C)[C@@]2(O)[C@@H](C=C(CO)C[C@@]3(O)C(=O)C(C)=C[C@@H]23)C2C(C)(C)[C@@]21OC(C)=O (stereo partly specified)	-11.5% (inactive)
COc1ccc(C(=O)N2CCCC2=O)cc1	20.3% [setting not given] (active)
CC(C)NP(=O)(NC(C)C)OP(=O)(NC(C)C)NC(C)C	-1.6% (inactive)
CCCN(CCC)[C@@H]1CCc2cccc(O)c2C1	2.9% (active)
CCCN(CCC)[C@H]1CCc2c(F)ccc(O)c2C1	17.9% (active)
COc1ccc2[nH]cc(CCN)c2c1	-0.1% [setting not given] (inactive)
C[C@H](Cc1ccc2c(c1)OC(C(=O)O)(C(=O)O)O2)NC[C@H](O)c1cccc(Cl)c1	13.4% (active)
CN1C2CCC1CC(OC(c1ccccc1)c1ccccc1N)C2 (stereo unspecified)	14.6% (active)
O=[N+]([O-])c1cc(O)c(O)c([N+](=O)[O-])c1	84.7% (active)
CC[C@@]1(O)C(=O)OCc2c1cc1n(c2=O)Cc2cc3ccccc3nc2-1	17.6% [setting not given] (active)
CN[C@@H]1C[C@@H](c2ccc(Cl)c(Cl)c2)c2ccccc21	3.8% (active)
O=C1NCN(c2ccccc2)C12CCN(CC1COc3ccccc3O1)CC2 (stereo unspecified)	5.7% (active)
CN1C(=O)CCS(=O)(=O)C1c1ccc(Cl)cc1 (stereo unspecified)	18.9% (active)
c1ccc2sc(C3(N4CCCCC4)CCCCC3)cc2c1	-3% (inactive)
Clc1cnc(Oc2ccc(Oc3ncc(Cl)cc3Cl)cc2)c(Cl)c1	10.6% [setting not given] (active)
C=CCN1CCC23c4c5ccc(O)c4O[C@H]2C(=O)CC[C@@]3(O)C1C5 (stereo partly specified)	19.6% [setting not given] (active)
CO[C@H]1CC=C2CCN3CCC4=C(CC(=O)OC4)[C@]23C1	0.7% (active)
CN1CC[C@@]2(C)c3cc(O)ccc3N(C)C12 (stereo partly specified)	52.2% (active)
NC(N)=NOCCC(N)C(=O)O (stereo unspecified)	8.2% (active)
